# Test results published in PubChem BioAssay AID504697 (The Scripps Research Institute Molecular Screening Center, 2011).
# Unmarked numbers belong to inactive results. Calls of active or inactive are those of the source.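 The calls were made as follows: active = EC50 at or below 10 µM; inactive = EC50 above 10 µM.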
# Assay: compound autofluorescence in calcium buffer – biochemical, fluorescence, no RTF in test wells, artefact control for cardiac thin filament activator project, dose response (AID 504697);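 also: emission near 535 nm under roughly 485 nm excitation as for IANBD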
# Details: compound-only fluorescence in RTF assay buffer with Ca2+ (no RTF in test wells), artifact counterscreen
row,Compound,EC50
1,Cc1cc(/C=C2\SC(=S)N(C)C2=O)c(C)n1-c1ccccc1O,15.7 µM
2,CC(C(=O)c1ccc(Br)cc1)[n+]1cccc2ccccc21 (configuration not stated),> 71.5 µM
3,Cc1ccnc(N/C=C(\C#N)c2nc(-c3cccc(Br)c3)cs2)c1,1.59 µM (active)
4,CCC(C(=O)O)N1C(=O)/C(=C/c2cccn2C)SC1=S (configuration not stated),35.3 µM
5,Cn1nc(NC(=O)C2CCC2C(=O)O)c2c(F)cccc21 (configuration not stated),> 71.5 µM
6,O=c1[nH][nH]c(C(F)(F)F)c1C=NCc1ccccc1Cl,> 71.4 µM
7,COc1ccc(/C=C/C(=O)NC(=S)Nc2ccc(C(=O)O)cc2)cc1,> 71.5 µM
8,NC(=O)C1CCN(C(=O)c2ccc(-c3ccccc3)cc2)CC1,> 71.6 µM
9,N#C/C(=C\c1ccc(N2CCOCC2)o1)C(=O)NC1CCCCC1,16.5 µM
10,CCOC(=O)/C(=C/C1=CC(=C/N(C)C)/C(=O)O1)C(C)=O,15.3 µM
11,CN1CCS/C1=C/C=C1\SC(=S)N(CC(=O)O)C1=O,2.28 µM (active)
12,CC1=CC(=C(C#N)c2nc3ccccc3s2)C=C(C)N1c1ccc(F)cc1,22.2 µM
13,CCN(CC)c1ccc(/C=c2\sc3nnc(-c4ccccc4Cl)n3c2=O)cc1,0.644 µM (active)
14,CC(C)(C)C(=O)/C=c1\s/c(=C\c2ccc(-c3ccc([N+](=O)[O-])cc3)o2)c(=O)n1CC(=O)NC(N)=O,1.72 µM (active)
15,CN(/N=C/c1ccc(N(C)C)cc1)C1=NS(=O)(=O)c2ccccc21,22.5 µM
16,CC(=O)Nc1cc(C(=O)NCc2ccco2)ccc1Sc1ccc(F)cc1,> 71.5 µM
17,CCn1nc(-c2ccccc2)c2nc3ccccc3nc21,10.3 µM
18,C=CCN1C(=O)c2ccccc2NC1c1cc(Br)cs1 (configuration not stated),> 71.5 µM
19,O=C(C1=C(O)C(=O)N(CCN2CCOCC2)C1c1ccc([N+](=O)[O-])cc1)c1cccs1 (configuration not stated),> 71.4 µM

row,Compound,EC50
1,CCOC(=O)/C(=C/C=C1\Sc2cc(OCC)c(OCC)cc2N1CC)C(C)=O,0.48 µM (active)
2,Cc1ccc[n+](-c2nc([O-])sc2C=O)c1,5.53 µM (active)
3,N#C/C(=C\c1ccc(-c2ccc(F)cc2)o1)C(=O)Nc1nc(-c2cccs2)cs1,> 71.5 µM
4,COc1ccccc1C(=O)Oc1ccc2c(c1)O/C(=C\c1ccncc1)C2=O,30.9 µM
5,COc1ccccc1NS(=O)(=O)c1cc([N+](=O)[O-])ccc1N/N=C/c1c(C)[nH]c2ccccc12,9.25 µM (active)
6,O=C1c2ccccc2C(Nc2cccnc2)N1Cc1ccccc1Cl (configuration not stated),> 71.5 µM
7,O=c1[nH][nH]c(C(F)(F)F)c1C=Nc1cccc(Cl)c1,> 71.5 µM
8,Cn1ncc2c(O/N=C(\N)c3ccc(C(F)(F)F)cc3)ncnc21,> 71.5 µM
9,Cn1cnnc1Sc1nc2ccccc2nc1NS(=O)(=O)c1ccccc1,> 71.5 µM
10,O=C(Cn1cnc2c(cnn2-c2ccccc2)c1=O)Nc1ccc(S(=O)(=O)N2CCOCC2)cc1,> 71.5 µM
11,COc1ccc(N/C=C2\C(=O)CCc3c2oc2cc(Cl)c(O)c(Cl)c32)cc1,7.28 µM (active)
12,S=C(Nc1ccc(N2CCOCC2)cc1)Nc1ccc2nc(-c3ccco3)c(-c3ccco3)nc2c1,11.4 µM
13,O=C(Nc1ccccc1)NC1CS(=O)(=O)CC1O (configuration not stated),> 71.5 µM
14,Cc1cc2nc(C3CCCN(C(=O)NCc4ccccc4)C3)[nH]c2cc1C (configuration not stated),> 71.6 µM
15,C=COc1ccc(N2C(=O)c3ccccc3OC2C)cc1 (configuration not stated),> 71.4 µM
16,N#CC1=C(N)Oc2ccc3ccc(O)cc3c2C1c1ccsc1 (configuration not stated),65.8 µM
17,COc1ncnc2c1N=C1CC(C)(C)CC(N)=C1S2,23.5 µM
18,O=C(CNCc1cccs1)Nc1ccc(S(=O)(=O)N2CCCCC2)cc1,> 71.5 µM
